# FAS-TE inh: FAS thioesterase (human) inhibition; inhibition, % at 15 µM; P49327; 360,000 compounds, 0.67% hits; recombinant FAS-TE, OMFH fluorogenic substrate, fluorescence endpoint;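 active means compounds whose normalised, plate-corrected inhibition of enzyme fluorescence in the single-dose primary screen is 50% or more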
# CR mimetic SO: lowers age-related superoxide in aged yeast cells | S. cerevisiae aged cells, superoxide DHE fluorescence; active compounds read low | superoxide response (% of plate mean), % at 10 µM | 330,000 compounds, 0.18% hits;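 active means superoxide response under a set limit, about three screen SD below normal, cut at about 65% in these data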;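 further: yeast aged for seven days with compound at 30 °C before DHE staining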
# MPTP inh: inhibitors of mitochondrial permeability transition pore | isolated mouse mitochondria, Ca2+ swelling absorbance, 30 min | inhibition, % at 10 µM | 360,000 compounds, 1.4% hits | AID 602449;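 active means inhibition of 50% or more, scaled per plate between neutral and stimulator controls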
# H9c2 protect: protects H9c2 cardiomyocytes from peroxide injury | 360,000 compounds, 0.63% hits | AID 588492 | protection from H2O2 cell death, % at 20 µM | H2O2 injury protection, ATPLite, 2 h;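 active means compounds giving at least 50% protection of heart cells from peroxide-induced death in the single-dose screen, raw or plate-pattern-corrected value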
# aDG glyco act: alpha-DG glycosylation activation | Pro5-aDG cells, alpha-DG glycosylation AlphaScreen (IIH6); 0% Pro5, 100% B10-LARGE cell signal | activation, % at 10 µM | 360,000 compounds, 0.22% hits | AID 624168;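 active means activation of at least 8% versus controls, or a plate z-score of at least 8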;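 further: Pro5 are CHO cells carrying HIG-tagged alpha-DG that lacks glycosylation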
# Mot1-301 SUMO: SUMOylation pathway inhibition by Mot1-301 growth rescue | S. cerevisiae Mot1-301 growth rescue, ATP luminescence, 38.5C; percent above DMSO median, 100 means doubled | growth rescue, % at 18.8 µM | 320,000 compounds, 1% hits | AID 2716;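 active means every valid replicate shows activation above 250% relative to neutral control wells; inactive means the rest, any valid replicate at or below 250%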
# FAS-TE conf: FAS thioesterase (human) inhibition, confirmation. shares compounds with FAS-TE inh. recombinant FAS-TE, OMFH fluorogenic substrate, fluorescence. inhibition, % at 15 µM. 2,300 compounds, 45% hits;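 active means compounds inhibiting the enzyme by at least 50% at 15 µM in any one of the replicates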
# Numbers stand for hits; . = inactive; / = not tested or not shown. The list is not random: actives were taken first. Their share in the collection is about 3.8%.
SMILES,FAS-TE inh,CR mimetic SO,MPTP inh,H9c2 protect,aDG glyco act,Mot1-301 SUMO,FAS-TE conf
Cc1ccc(SC2=C(Sc3ccc(C)cc3)C(=O)c3ccccc3C2=O)cc1,70,.,.,.,.,.,.
Cc1ccc2cc(COC(=O)c3cccc([N+](=O)[O-])c3)c(=O)[nH]c2c1,62.9,.,.,.,.,.,.
NC(=S)NNc1ccnc2cc(Cl)ccc12,.,.,.,.,.,.,/
COc1cccc(-n2c(SCC(=O)Nc3sc4c(c3C(N)=O)CCC4)nc3ccccc3c2=O)c1,77,.,.,.,.,/,.
COc1ccc(CCNC(=O)Nc2nc(C(N)COCc3ccccc3)cs2)cc1OC (stereo not given),.,/,.,.,.,/,/
CCOC(=O)COc1ccc(S(=O)(=O)NCc2ccco2)cc1,.,.,.,.,.,.,/
COc1cc(/C=N/NC(=O)c2ccc(N(C)S(=O)(=O)c3ccccc3)cc2)cc(OC)c1OC,.,.,.,.,.,.,/
COc1ccc(S(=O)(=O)NC2CCN(Cc3ccccc3)CC2)cc1NC(C)=O,.,.,.,.,.,.,/
O=C(CCNC(=O)c1ccc([N+](=O)[O-])cc1)NCc1ccccc1,59.5,/,.,.,.,/,71.9
CCCCCC1CC(CC(=O)Nc2ccc([N+](=O)[O-])cc2)C(=O)O1 (stereo not given),53.6,.,.,.,.,.,57.0
COc1ccc(OC)c(-c2cc(C(=O)Nc3c(C)nn(Cc4ccccc4C)c3C)no2)c1,.,.,.,.,.,.,/
CC(=NNC(=S)Nc1ccc(C)cc1)c1ccccn1,.,/,.,.,.,/,/
CCCCNC(=S)N(C)/N=C/c1ccc2c(c1)OCO2,53.3,.,.,.,.,.,.
CCn1c(SCC(=O)Nc2ncc(C(F)(F)F)cc2Cl)nnc1-c1ccccc1,69.8,.,.,.,.,.,73.1
O=C(Nc1cccc(C(=O)O)c1)/C(=C\c1cccc([N+](=O)[O-])c1)NC(=O)c1ccc(Br)cc1,69.2,/,.,.,.,/,75.4
CCN1Cc2c(/C=C/c3ccccc3)nc3ccc(OC)cc3c2N(c2cccc(Cl)c2)C1,76.6,.,.,.,.,.,85.0
COc1ccc([N+](=O)[O-])cc1/C=N/NC(=O)Cc1ccccc1,.,.,.,.,.,.,/
Cc1cc(C)c(S(=O)(=O)c2ccc(F)cc2C)c(Cl)n1,.,.,.,.,.,.,/
O=C(Nc1ccc2c(c1)OCCO2)C(c1ccnc2ccccc12)N1CCN(c2ccc(C(F)(F)F)cn2)CC1 (stereo not given),92,/,.,.,.,/,.
CCCSc1cc(NCCOC(=O)CCC)c([N+](=O)[O-])c2nonc12,50.7,.,.,.,.,.,57.5
O=C(NCc1ccccc1C(F)(F)F)C1CCC(=O)N(CCCc2ccccc2)C1 (stereo not given),.,.,.,.,.,.,/
CC1(C(=O)N2CCCCC2)CCN1C(=O)Cc1ccc(-c2ccccc2)cc1 (stereo not given),.,/,.,.,.,/,/
Cc1c([N+](=O)[O-])cc(S(=O)(=O)Nc2ccc(-c3ccc(N4CCCC4)nn3)cc2)cc1[N+](=O)[O-],87,.,.,.,.,.,90
CCOc1cc(C=O)cc(N=Nc2cccc([N+](=O)[O-])c2)c1O,.,.,.,.,.,.,/
COc1ccc(NS(=O)(=O)c2cc(NC(=O)COc3ccc(OC)cc3)ccc2N2CCOCC2)cc1,53,.,.,.,.,.,.

# From PubChem
